Common to all, as to conditions: treatment time: 24 h
For experiment [1], the system named is A549-GM130-SQSTM1. Kind of experiment: lowest phenotypically active concentration; higher = less potent. The gist of the method: (§1)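 Live-cell features were measured per well and normalised to solvent control wells after fifteen gene-edited A549, HepG2 and WPMY1 reporter lines had been treated for 24 h at 0.3, 1, 3 or 9 µM in four wells each. A condition was deviating when ≥3 of 4 wells sat beyond the 95th percentile of control Euclidean distances. It was reproducible when the median replicate Pearson correlation exceeded the 95th percentile of non-replicates. Phenotypic activity demanded both.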

For experiment [2], the system named is A549-ACTB-RAB5A. In words: phenotypically active (imaging signature differs from DMSO and reproducible) at any of 0.3-9 uM (binary (1 = active, 0 = inactive)); higher = active. A digest of the protocol:
as §1

The subject of another experiment is A549-CANX-COX4. Described as above. The gist of the method: as §1
Experiment [3] relates to A549-GM130-SQSTM1. The experiment is described as above. A digest of the protocol: as §1
For the next experiment, the system named is A549-TP53BP1-CLTA. The experiment is described as above. A digest of the protocol: as §1
A further experiment relates to A549-TUBA1B-RELA. The description is as above. The gist of the method:
as §1

The test system of experiment [4] is HepG2-ACTB-RAB5A. Described as above. The gist of the method:
as §1

In the next experiment the test system is HepG2-CANX-COX4. The description is as above. A digest of the protocol: as §1
A further experiment concerns HepG2-GM130-SQSTM1. The experiment is described as above. The gist of the method: as §1
In a further experiment the test system is HepG2-TP53BP1-CLTA. Described as above. A digest of the protocol: as §1
Another experiment concerns HepG2-TUBA1B-RELA. The description is as above. A digest of the protocol:
as §1

Experiment [5] deals with WPMY1-ACTB-RAB5A. The experiment is described as above. A digest of the protocol:
as §1

The subject of another experiment is WPMY1-CANX-COX4. The experiment is described as above. A digest of the protocol:
as §1

Experiment [6] concerns WPMY1-GM130-SQSTM1. The description is as above. A digest of the protocol: as §1
A further experiment deals with WPMY1-TP53BP1-CLTA. The experiment is described as above. The gist of the method:
as §1

In a further experiment the test system is WPMY1-TUBA1B-RELA. Described as above. A digest of the protocol:
as §1

Experiment [7] concerns HepG2-ACTB-RAB5A. Kind of experiment: lowest phenotypically active concentration; higher = less potent. A digest of the protocol:
as §1

The test system of experiment [8] is WPMY1-GM130-SQSTM1. The description is as above. A digest of the protocol: as §1
In experiment [9] the test system is A549-ACTB-RAB5A. The description is as above. The gist of the method: as §1
The subject of experiment [10] is WPMY1-ACTB-RAB5A. The description is as above. The gist of the method: as §1

The source of these data is the supplement of paper PMC7411054.

As to `N=C(N)NC(=N)NCCc1ccccc1` [phenformin], the “lowest phenotypically active concentration” value with A549-GM130-SQSTM1 [1] is 9 µM. Moreover, the phenotypically active in the experiment with A549-ACTB-RAB5A [2] is 0 (inactive); with A549-CANX-COX4 it was 1 (active); with A549-GM130-SQSTM1 [3], 1 (active); with A549-TP53BP1-CLTA, 0 (inactive); with A549-TUBA1B-RELA, 0 (inactive); with HepG2-ACTB-RAB5A [4] it was 0 (inactive). Also, the phenotypically active in the experiment on HepG2-CANX-COX4, with HepG2-GM130-SQSTM1, in the experiment on HepG2-TP53BP1-CLTA, in the experiment with HepG2-TUBA1B-RELA, in the experiment on WPMY1-ACTB-RAB5A [5] and with WPMY1-CANX-COX4 was 0 (inactive) each time. For the same molecule, the phenotypically active in the experiment with WPMY1-GM130-SQSTM1 [6], with WPMY1-TP53BP1-CLTA and in the experiment on WPMY1-TUBA1B-RELA was 0 (inactive) each time.
For `CCc1ccc(/C=C/C(=O)Nc2ccc(C(C)=O)cc2)o1` [Heclin], in the experiment on A549-GM130-SQSTM1 [1], the “lowest phenotypically active concentration” value turned out to be 9 µM. Moreover, the phenotypically active is 0 (inactive) with A549-ACTB-RAB5A [2]; 0 (inactive) in the experiment with A549-CANX-COX4; 1 (active) in the experiment with A549-GM130-SQSTM1 [3]; 0 (inactive) in the experiment with A549-TP53BP1-CLTA; 1 (active) with A549-TUBA1B-RELA; 0 (inactive) in the experiment with HepG2-ACTB-RAB5A [4]. The phenotypically active with HepG2-CANX-COX4, in the experiment on HepG2-GM130-SQSTM1, in the experiment on HepG2-TP53BP1-CLTA, in the experiment on HepG2-TUBA1B-RELA, with WPMY1-ACTB-RAB5A [5] and in the experiment with WPMY1-CANX-COX4 was 0 (inactive) throughout. The phenotypically active in the experiment on WPMY1-GM130-SQSTM1 [6], with WPMY1-TP53BP1-CLTA and with WPMY1-TUBA1B-RELA was 0 (inactive) each time.
For the molecule `Cn1cc(-c2ccc3nnc(Sc4ccc5ncccc5c4)n3n2)cn1`, the “lowest phenotypically active concentration” value with HepG2-ACTB-RAB5A [7] and with WPMY1-GM130-SQSTM1 [8] was 1 µM each time. For the same molecule, the phenotypically active is 0 (inactive) in the experiment on A549-ACTB-RAB5A [2]; 1 (active) in the experiment on A549-CANX-COX4; 0 (inactive) in the experiment on A549-GM130-SQSTM1 [3]; 1 (active) with A549-TP53BP1-CLTA; 0 (inactive) in the experiment with A549-TUBA1B-RELA; 1 (active) in the experiment with HepG2-ACTB-RAB5A [4]. In addition, the phenotypically active in the experiment with HepG2-CANX-COX4, with HepG2-GM130-SQSTM1, with HepG2-TP53BP1-CLTA, in the experiment with HepG2-TUBA1B-RELA, in the experiment with WPMY1-ACTB-RAB5A [5] and with WPMY1-CANX-COX4 was 0 (inactive) throughout. Also, the phenotypically active with WPMY1-GM130-SQSTM1 [6] was 1 (active); with WPMY1-TP53BP1-CLTA, 0 (inactive); in the experiment on WPMY1-TUBA1B-RELA, 0 (inactive).
On to `COc1cc2nc3occc3c(OC)c2cc1OC` [Kokusaginine], for which, in the experiment on A549-GM130-SQSTM1 [1], the “lowest phenotypically active concentration” value is 3 µM. For the same molecule, the phenotypically active is 0 (inactive) in the experiment with A549-ACTB-RAB5A [2]; 0 (inactive) with A549-CANX-COX4; 1 (active) in the experiment on A549-GM130-SQSTM1 [3]; 0 (inactive) in the experiment on A549-TP53BP1-CLTA; 0 (inactive) in the experiment with A549-TUBA1B-RELA; 0 (inactive) in the experiment on HepG2-ACTB-RAB5A [4]. The phenotypically active in the experiment with HepG2-CANX-COX4, in the experiment with HepG2-GM130-SQSTM1, in the experiment with HepG2-TP53BP1-CLTA, in the experiment with HepG2-TUBA1B-RELA, with WPMY1-ACTB-RAB5A [5] and in the experiment with WPMY1-CANX-COX4 was 0 (inactive) in each case. Also, the phenotypically active in the experiment with WPMY1-GM130-SQSTM1 [6], with WPMY1-TP53BP1-CLTA and in the experiment on WPMY1-TUBA1B-RELA was 0 (inactive) throughout.
With `CC(C)(C)c1ccc(S(=O)(=O)/C=C/C#N)cc1`, the “lowest phenotypically active concentration” value in the experiment on A549-ACTB-RAB5A [9] and in the experiment with WPMY1-GM130-SQSTM1 [8] was 9 µM each time. Moreover, the phenotypically active was 1 (active) with A549-ACTB-RAB5A [2]; 0 (inactive) in the experiment on A549-CANX-COX4; 0 (inactive) in the experiment with A549-GM130-SQSTM1 [3]; 0 (inactive) in the experiment with A549-TP53BP1-CLTA; 0 (inactive) with A549-TUBA1B-RELA; 0 (inactive) in the experiment on HepG2-ACTB-RAB5A [4]. The phenotypically active with HepG2-CANX-COX4 was 0 (inactive); in the experiment on HepG2-GM130-SQSTM1, 1 (active); in the experiment on HepG2-TP53BP1-CLTA it was 0 (inactive); in the experiment on HepG2-TUBA1B-RELA, 1 (active); with WPMY1-ACTB-RAB5A [5], 0 (inactive); with WPMY1-CANX-COX4, 1 (active). In addition, the values for the phenotypically active in the experiment on WPMY1-GM130-SQSTM1 [6], in the experiment on WPMY1-TP53BP1-CLTA and in the experiment on WPMY1-TUBA1B-RELA were 1 (active), 1 (active) and 0 (inactive), respectively.
Regarding `Cc1cccc(-c2nn(C(=S)Nc3ccccc3)cc2-c2ccnc3ccccc23)n1`, the “lowest phenotypically active concentration” value in the experiment on A549-GM130-SQSTM1 [1], in the experiment with HepG2-ACTB-RAB5A [7], in the experiment with WPMY1-ACTB-RAB5A [10] and in the experiment with WPMY1-GM130-SQSTM1 [8] was 9 µM throughout. In addition, the phenotypically active is 0 (inactive) with A549-ACTB-RAB5A [2]; 1 (active) in the experiment on A549-CANX-COX4; 1 (active) in the experiment on A549-GM130-SQSTM1 [3]; 0 (inactive) in the experiment on A549-TP53BP1-CLTA; 1 (active) with A549-TUBA1B-RELA; 1 (active) in the experiment on HepG2-ACTB-RAB5A [4]. In addition, the phenotypically active in the experiment with HepG2-CANX-COX4, in the experiment on HepG2-GM130-SQSTM1, in the experiment on HepG2-TP53BP1-CLTA, in the experiment with HepG2-TUBA1B-RELA, with WPMY1-ACTB-RAB5A [5] and with WPMY1-CANX-COX4 was 1 (active) each time. For the same molecule, the phenotypically active in the experiment on WPMY1-GM130-SQSTM1 [6], in the experiment with WPMY1-TP53BP1-CLTA and with WPMY1-TUBA1B-RELA was 1 (active) each time.
